The results in this text go back to the supplement of paper PMC6555819.

This experiment relates to VDR:RXRa (NR concentration 270 nM, RXRa partner concentration 90 nM). The experiment can be described thus: PBM binding z-score (relative to random genomic background probes); higher = stronger binding; sequences stand for … in GC…GCGATTGACAGCGTAGAATGAAGG
Here is the method:
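Protein-binding microarray (Agilent 4x180K custom design, double-stranded 60-nt probes: 5' GC cap, 34-nt variable region, 24-nt constant primer region; full probe sequence given). Purified or IVT nuclear receptor:RXRα heterodimers (3:1 NR:RXRα, mostly 270:90 nM) or homodimers were incubated for 1 h in PBS with 2% milk and no ligand, then detected with Alexa488 antibodies. Fluorescence from o1-orientation probes (~5 replicates averaged) was converted to z-scores against 500 random hg19 background probes. Variable regions are seed direct-repeat (DR0–DR5) sites, all their single-nucleotide variants and half-site ablations.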
CTAACTAGGTCAGAACAGGACAGTGAAGGATGAT returned a PBM binding z-score of 0.705.

Sequence CCTGACGGGTCACTGACAGGTTATAGCATTTGGA yielded a PBM binding z-score of 2.94.

CCTGCTAGGTCAATGGTCAGCTTAAGCAGCTCGC registered a PBM binding z-score of 1.03.

GGAACGAGGGCATTCGAGTTGATATCATGGCGAT returned a PBM binding z-score of 3.92.

Consider TCTTGTAGATCAAAGGTTAAGAATGCCGAAGCCT, for which the PBM binding z-score was 1.7.

TAGCCTAGCTCATGCGGGCCAGTATAGTGTCGGC had a PBM binding z-score of -1.1.

Sequence TCTAGCAGGCCAGAGGGTCACTCAGGAGGTACGG had a PBM binding z-score of 1.56.

TCTCGGAGGACACGAAAGTCAGAGCTTTCCAGAG displayed a PBM binding z-score of -0.402.

Regarding TCTCGGAGGACACGAAGGTCAGAGCCTTCCAGAG, the PBM binding z-score was found to be 2.42.

CGACCAAGGTCAATGCTAGGTCAGTGAAAGCATT had a PBM binding z-score of 4.69.

For the sequence CCTTACGGGTCACTGACAGGTGATAGCATTTGGA, the PBM binding z-score came to 4.2.

Sequence CAAACTAGGTCACCGGAAGGTTAAAGTCCGCATG registered a PBM binding z-score of 4.29.

The sequence CCTACTGGGCCATTCTGAGGTCATTGATCATATG had a PBM binding z-score of 3.7.

In turn, TCGAGTAGGTAACCAATGGGGCATTCAGCTTTCT yielded a PBM binding z-score of -0.172.

Regarding CGTCCAAGGTCAATGCTAGGTCAGCGAAAGCATT, the PBM binding z-score worked out at 4.93.

Take TCTAGTTGGTCAAAGGTGACACACTCGAAATGCG: the PBM binding z-score came out at 1.92.

With GTACCAAGGTGAATAGGTCGTTGGTGAGTAGGCG, the PBM binding z-score was 0.678.

In turn, CCAGACAGGTGAGAAGGTAACTCATCCTCGATTA had a PBM binding z-score of 0.198.

CAGCCTAGGTCAGGGCCAGTGTAGGAGGAACGTT showed a PBM binding z-score of 0.257.

CGAACGAGGGCATGAGTTGATTGCAAATGCCGAT: the PBM binding z-score is 1.66.

The sequence AAATGTAGGTTACATCCGGGTCATTCAGGCTATG showed a PBM binding z-score of 4.17.

Take GGAACGAGGGCAAGCTGATAGCAGAGTTTGATGG: the PBM binding z-score is 0.0958.

On to ACTCGGAGGACAAAGGTCAGAGCGACGCCAGTGA, for which the PBM binding z-score was determined as 3.47.

The sequence GCCGACAGGTGAAACGCAGGTAACTCAGGGTGGC showed a PBM binding z-score of -0.543.

Consider AGAATGAGGTTACCAATGATCAGGGAAACGCTTG, for which the PBM binding z-score was found to be 1.18.

Consider TCTCGCAGGACACGAAAGGTCAGAGCTCGACATC, for which the PBM binding z-score worked out at 2.89.

As to GCTAGCAGGCTATTTGGGTCACTCAATGACGGGC, the PBM binding z-score turned out to be 0.0221.

In turn, TCTCGGACGACACGAAAGGTCAGAGCTCGACATC gave a PBM binding z-score of 2.96.

In the case of AGCATGAGGTTATTAAGATCAGGGAATTGCGGTC, the PBM binding z-score is 2.36.

As to TGAATGAGCTTAAAGATCAGGGAACGTGGCGTCG, the PBM binding z-score was -0.548.

CAAGCTAGGTCACAGAGGTCAAAGTCCGTGCGTA registered a PBM binding z-score of 8.14.

With CCTACTGGGCCAAGGTGATTGATCAGTCAAAGCA, the PBM binding z-score was -0.746.

Sequence TAGCCTAGGTCCTGGGCCAGTATACCACGCGAAC came in with a PBM binding z-score of -0.679.

Consider AGAACGAGGGCACGCTGAATTGATAGCAGAGTAG, for which the PBM binding z-score stood at 0.557.

Turning to CCTAGTTGGTAAAGGTCACACACGCTATAGGTAC, the PBM binding z-score is 4.9.

ATCTCTAGGTAAAGATTGTTCAGTGAATGCAAAT yielded a PBM binding z-score of 0.327.

As for CCTACTGGGCCATCAGTTCATTGATATCAACGTT, the PBM binding z-score amounted to 1.13.

Sequence TCGAGTAGGTTACCAATGGGGCATACAGCTTTCT yielded a PBM binding z-score of 0.221.

In turn, ACCGAAAGGTCGACGAGGTGAGTATACACCGTTT came in with a PBM binding z-score of 5.14.

Sequence CCGACTGGGGCAAAGGCTACCATACTCAGTACGA yielded a PBM binding z-score of -0.358.
